Values joined by “and” are separate entries in the source; they are usually repeats but may differ in a detail not shown here. Equal entries are not always repeated. The panel holds about 83,000 compounds, 20% with a hit somewhere; the sample as a whole holds those more often.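 Negative percent growth values reflect cell death: -40 means 40% of the cells present at the start died, and -100 means all died.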 Values without a mark were called inactive. Active and inactive are the calls of the source. The calls were made as follows: active = growth percent below 10; inactive = the rest.

This test deals with HL-60(TB) leukemia. Nature of the test: NCI-60 one-dose screen, 48 h (100 = growth as untreated, 0 = no growth, -100 = all killed). To be noted: 10 µM unless noted.
Take `O=C(O)C1C2CC3C(OC(=O)C31)C2Br` (stereo not given): the growth was 97% and 103%. As for `Cc1ccc(NC(=O)c2ccc(CN3CC[C@H](N(C)C)C3)c(C(F)(F)F)c2)cc1Nc1nccc(-c2cncnc2)n1`, the growth was -51.3% (active). `O=C(NCCO)c1cccnc1`: the growth was 97.1%.

As for `Cc1onc(-c2ccccc2)c1C(=O)N/N=C/c1cc(Cl)cc(Cl)c1O`, the growth is 15.7%. On to `Cc1nc(Nc2n[nH]c3c2CN(C(=O)N[C@H](CN(C)C)c2ccccc2)C3(C)C)c2sccc2n1`, for which the growth was -30.6% (active).
